PubChem BioAssay AID624489 (Broad Institute, 2012)
Results with a measured potency or affinity are listed apart. Values without a mark were called inactive.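 Rule for the calls: active = compounds with a falling luminescence curve whose half-maximal concentration is at most twice the top valid dose; inconclusive = flat fit between -70 and -30 percent, or poor fit; inactive = the rest.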

Experiment: viability loss in MITF-independent A375 cells – cell-based, CellTiter-Glo luminescence, dry powder, set 2, counter-screen for MITF inhibitor project, dose response (AID 624489)
Conditions: A375 melanoma viability, CellTiter-Glo ATP luminescence, 24 h; series mostly up to 35 µM; activity change, negative = cytotoxicity: at the top concentration

Structure (SMILES)	activity change, negative = cytotoxicity [%]
C=CCNC1=C(NCC=C)C(=O)c2ccccc2C1=O	-5.66
C=CCNC1=C(NS(=O)(=O)c2cccs2)C(=O)c2ccccc2C1=O	-7.19
O=C1C(NS(=O)(=O)c2ccc(Br)cc2)=C(N2CCN(c3ccccc3)CC2)C(=O)c2ccccc21	-6.92
C=CCNC1=C(NC(=O)c2ccccc2)C(=O)c2ccccc2C1=O	-9.93
COc1ccc(C2=C(NC(=O)c3ccc(OC)cc3-c3cccc(OC)c3)C(=O)c3ccccc3C2=O)cc1	-0.405
